About 83,000 compounds went through this panel and 20% of them were active in at least one assay; those are over-represented in the sample as a whole.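 For each line, cells grew in 96-well plates with the test compound present at a single concentration for 48 hours.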 A number with no mark means an inactive call. Calls of active or inactive are those of the source. The calls were made as follows: active = growth percent below 10; inactive = the rest.
Legend:
Assay in all cases: NCI-60 one-dose screen, 48 h (100 = growth as untreated, 0 = no growth, -100 = all killed)
Conditions in all cases: 10 µM unless noted
NCI-H23 lung = tested on: NCI-H23 lung
NCI-H226 lung = tested on: NCI-H226 lung
NCI-H322M lung = tested on: NCI-H322M lung
HOP-62 NSCLC = tested on: HOP-62 NSCLC
NCI-H460 lung = tested on: NCI-H460 lung
HOP-92 NSCLC = tested on: HOP-92 NSCLC
NCI-H522 lung = tested on: NCI-H522 lung
A549/ATCC NSCLC = tested on: A549/ATCC NSCLC
786-0 renal = tested on: 786-0 renal
COLO 205 colon = tested on: COLO 205 colon
DU-145 prostate = tested on: DU-145 prostate
K-562 leukemia = tested on: K-562 leukemia
MALME-3M melanoma = tested on: MALME-3M melanoma
MDA-MB-231 breast = tested on: MDA-MB-231 breast
SF-268 CNS = tested on: SF-268 CNS
SF-295 CNS = tested on: SF-295 CNS
SF-539 CNS = tested on: SF-539 CNS
UACC-257 melanoma = tested on: UACC-257 melanoma
M14 melanoma = tested on: M14 melanoma

Structure (SMILES)	growth (NCI-H23 lung) [%]	growth (NCI-H226 lung)	growth (NCI-H322M lung) [%]	growth (HOP-62 NSCLC)	growth (NCI-H460 lung)	growth (HOP-92 NSCLC)	growth (NCI-H522 lung)	growth (A549/ATCC NSCLC)	growth (786-0 renal)	growth (COLO 205 colon)	growth (DU-145 prostate)	growth (K-562 leukemia)	growth (MALME-3M melanoma)	growth (MDA-MB-231 breast)	growth (SF-268 CNS)	growth (SF-295 CNS)	growth (SF-539 CNS)	growth (UACC-257 melanoma)	growth (M14 melanoma)
COc1cc(-c2cc(=O)oc3cc(O)ccc23)c(OC)c2c1OCO2	83.5	86.4%	89.4	92.7%	88.9%	79%	81.7%	87%	95.6%	102%	101%	90.3%	88.7%	93.7%	92.4%	92%	92.1%	101%	96.5%
CC(C)(O)C1CCCN1C(=O)c1ccccc1I (stereo not drawn)	94.6	89.4%	101	95.4%	85.8%	58.6%	83.9%	92.1%	87.7%	105%	111%	83.5%	109%	84%	91.5%	84.4%	105%	104%	95.1%
O=C(N/N=C/c1ccncc1)c1ccccc1Nc1cccc(C(F)(F)F)c1	95.5	66.3%	88.5	97.6%	103%	47.3%	82%	55.6%	86.7%	107%	69.2%	77.7%	92.8%	79.8%	69.5%	94.5%	112%	62.9%	87.4%
COc1cc(NCC(C)(O)CN(CC(C)C)CC(C)C)c2nc(C)ccc2c1 (stereo not drawn)	79.7	74.1%	89.3	92.5%	101%	79.8%	77.6%	91%	86.6%	79.5%	110%	67.4%	94%	69.5%	93.7%	83.3%	96.1%	93.1%	91.5%
COc1ccc(CNC(=O)COc2ccc(/C=N/Nc3nc4ccccc4s3)cc2)cc1	33.9	18%	30.2	39.3%	-12.6% (active)	-24.8% (active)	31.1%	26.5%	-6.47% (active)	64%	-49.1% (active)	34.8%	24.1%	10.2%	19.9%	47.4%	21.1%	53.8%	54%
O=c1[nH]nc(-c2ccc(Cl)cc2)cc1Cc1cccc([N+](=O)[O-])c1	104	91.9%	119	96.3%	99.9%	44.2%	90.6%	81.9%	103%	101%	98.7%	94.2%	119%	72.6%	95.4%	92.4%	98.5%	97%	107%
CCN(CC)CCOC(COc1cc(C)cc(C)c1)COc1cc(C)cc(C)c1	37.9	54.4%	48.7	54.3%	9.62% (active)	22.7%	35.4%	47.8%	44.9%	-15.8% (active)	48.1%	2.57% (active)	13.6%	23.8%	56.6%	48.9%	61.9%	65.1%	7.46% (active)
COc1ccc(-c2c(-c3ccccc3)noc2N)cc1OC	105	113%	96.1	124%	116%	90.8%	86.1%	93.8%	96.4%	118%	104%	95%	102%	120%	107%	103%	115%	88.3%	98.4%
COc1ccc(-c2cnnc3c(-c4cccc(C(F)(F)F)c4)cnn23)cc1	70.4	60.9%	45.7	3.24% (active)	36%	52.7%	27.5%	63.5%	7.61% (active)	135%	57.8%	86.3%	24.1%	72.9%	30.1%	-5.8% (active)	15.9%	44%	78.7%
Brc1ccc(C2CC(c3cccc(Nc4ccncc4)c3)=NN2c2ccccc2)cc1 (stereo not drawn)	85.6	95%	87.3	77.2%	0.717% (active)	62.5%	87.4%	54.7%	90.2%	0.175% (active)	88.7%	4.05% (active)	66.7%	84.4%	103%	89%	84.4%	84%	101%
O=C(Nc1ccc2ncnc(Nc3ccc(Oc4cccc(F)c4)c(Cl)c3)c2c1)c1ccc(CN2CCOCC2)cc1	20.1	52%	60.7	17.9%	38.8%	53.9%	6.89% (active)	33.6%	42.2%	40.1%	39.6%	8.98% (active)	38.9%	46.1%	49%	27.3%	53.2%	53.1%	14.7%
COc1cc(-c2nc3occn3c2-c2ccnc(NCCNS(=O)(=O)c3ccc(Cl)cc3)n2)ccc1F	92.2	73.2%	91.6	93.3%	88.8%	78.5%	66.4%	82%	84.9%	86.5%	89.8%	58.9%	80.1%	78.3%	68.4%	88.6%	85.4%	90.2%	86%
O=[N+]([O-])c1cccc(-c2nc(-c3ccc(Cl)cc3Cl)cn2-c2ccccc2)c1	20.8	18%	157	-75.4% (active)	-76.4% (active)	12.6%	12.8%	-32.9% (active)	-99.5% (active)	-36.5% (active)	-80.1% (active)	43.5%	128%	-14.6% (active)	0.437% (active)	-74.3% (active)	23.6%	-63.6% (active)	-71.6% (active)
C=Cc1cc[n+](CCCCCCCCCCCC)cc1	102	103%	114	111%	98.3%	134%	110%	103%	106%	118%	105%	93.8%	111%	99.9%	99.7%	106%	104%	111%	102%
O=C(OCc1nc2nc(Cl)nc(N3CCOCC3)c2[nH]1)n1ccnc1	40.7	-67.6% (active)	65.4	30.4%	3.6% (active)	-66.7% (active)	-66% (active)	48.4%	-81.4% (active)	-65.3% (active)	9.47% (active)	-7.19% (active)	11%	-6.91% (active)	5.74% (active)	95.2%	-19.7% (active)	-71% (active)	-37.6% (active)
O=C(Nc1ccc2ncnc(Nc3ccc(Oc4cccc(F)c4)c(Cl)c3)c2c1)c1ccc(CNCCO)cc1	73.7	91.6%	39.9	54.7%	-61.4% (active)	62.5%	26.9%	48.6%	-4.01% (active)	-54.5% (active)	7.74% (active)	-8.41% (active)	2.04% (active)	-67.2% (active)	56%	19.6%	33.9%	99.1%	-45.9% (active)
COc1cc(NCCCN(CC(C)C)C2CCCC2)c2ncccc2c1	62.5	58.3%	101	82.9%	54.8%	59.5%	60%	79%	58.2%	65.1%	83.4%	39.2%	92.1%	74.8%	87.5%	87.4%	88.8%	89.4%	85.7%
